# “And” between values parts separate entries of the source, which are not always exact repeats. Identical values can stand only once. Out of some 16,000 compounds screened, about 5,800 (36%) were called active. Inconclusive results (about 23%) are left out. The call rests on the fitted dose curve; in most records, active means well fitted curve in the direction sought with a large enough effect; inconclusive means small, poorly fitted or top-dose-only effect, or effect the other way; inactive means no such curve, though single readings can be large or run the other way. This is one part of the list. Some structures have more than one record in an assay (separate samples or runs), and their calls can disagree.
# Target: Cytochrome P450 2C19 (Homo sapiens) (UniProt P33261)
# Sequence (P33261 whole entry, looked up): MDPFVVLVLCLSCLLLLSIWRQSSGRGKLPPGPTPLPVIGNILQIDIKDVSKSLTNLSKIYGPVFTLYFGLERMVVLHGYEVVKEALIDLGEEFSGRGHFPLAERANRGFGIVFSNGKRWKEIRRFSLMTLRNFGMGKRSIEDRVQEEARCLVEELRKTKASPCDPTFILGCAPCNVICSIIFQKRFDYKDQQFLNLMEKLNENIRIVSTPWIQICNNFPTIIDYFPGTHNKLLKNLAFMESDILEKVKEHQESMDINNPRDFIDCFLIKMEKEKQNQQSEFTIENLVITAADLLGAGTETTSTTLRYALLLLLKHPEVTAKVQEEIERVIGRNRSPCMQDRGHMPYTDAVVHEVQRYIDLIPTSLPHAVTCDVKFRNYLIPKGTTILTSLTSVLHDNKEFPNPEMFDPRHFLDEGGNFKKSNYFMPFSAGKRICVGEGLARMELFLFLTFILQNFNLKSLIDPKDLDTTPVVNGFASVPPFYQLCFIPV
# Experiment: Cytochrome panel assay with activity outcomes
# Details: recombinant CYP, pro-luciferin dealkylation, luminescence, p450-cyp2c19; series mostly up to 57.1 µM; activity, negative = inhibition: at the top concentration
# On the % scale 0 is the no-effect control and ±100 the full control effect.
SMILES,AC50,"activity, negative = inhibition"
NNC(=O)[C@@H](O)[C@H](O)[C@H](O)CO,–,16% [at 11.4 µM] (inactive)
CC(=O)OC[C@@H]1O[C@H](CCON=C(C)C)C=C[C@@H]1OC(C)=O,–,-20.6% [at 11.4 µM] (inactive)
CN=C1N[C@H](c2ccccc2)N(c2ccccc2)S1,–,8.52% (inactive)
CCCCCCCCn1cc(C(C)=O)c(=O)[nH]c1=O,17.8 µM (active),–
O=C(Nc1ccc(Cl)cc1)NC1CCCCC1,8.91 µM (active),–
CCCCCc1nnc(NC(=O)C(=O)OCC)s1,–,-25.8% (inactive)
C[C@@H](N)[C@@H](C)Cc1ccccc1,–,-14.2% [at 11.4 µM] (inactive)
CN(C)c1ncc2nc(-c3ccccc3)c(=O)n(Cc3ccc(F)cc3)c2n1,–,-22% (inactive)
O=C(O)CN(CCN(CC(=O)O)CC(=O)O)CC(=O)O.[Cu],–,-41.9% [at 11.4 µM] (inactive)
COCCNc1ncnc2ccc(-c3cccc(NS(C)(=O)=O)c3)cc12,–,-14.8% (inactive)
Cn1c(=O)c2c(ncn2CN2CCN(Cn3cnc4c3c(=O)n(C)c(=O)n4C)CC2)n(C)c1=O,–,-11.6% [at 11.4 µM] (inactive)
COc1ccc(C(=O)NC2(C(F)(F)F)C(=O)Nc3c2c(=O)[nH]c(=O)n3CCc2ccc(OC)c(OC)c2)cc1 (stereo not drawn),–,-8.4% (inactive)
CN(C)c1ccc(-c2cncnc2N(C)Cc2ccco2)cc1,0.251 µM (active),–
COc1cc(CNn2nnnc2N)ccc1OCc1c(Cl)cccc1Cl,2.51 µM (active),–
CN(C)Cc1ccccc1-c1nccc(NCc2cccs2)n1,inactive,–
Cn1ncc([N+](=O)[O-])c1C(=O)N1CCOCC1,–,-1.66% (inactive)
CCOc1cc2[nH]c(=O)n(CCC(=O)NCc3ccc(OC)cc3)c(=O)c2cc1OCC,–,-16.3% (inactive)
Cc1nc2cnc(N3CCOCC3)nc2n(C)c1=O,–,-28.1% (inactive)
COC(=O)C[C@@H]1O[C@H]1[C@H](C)[C@@H](OC)C(C)C,3.98 µM (active),–
CC(=O)c1ccc(NC(=O)C(Cc2ccccc2)NC(=O)c2ccco2)cc1 (stereo not drawn),15.8 µM (active),–
Cc1cnc(NC(=O)CSc2ccc(Cl)cc2)s1,2 µM (active),–
CN(C)CCn1c(=O)n(Cc2ccco2)c(=O)c2c3c(sc21)CCCCC3,15.8 µM (active),–
CCOC(=O)c1c(NC(=O)c2ccc(S(=O)(=O)N3CCOCC3)cc2)sc2c1CCN(C)C2,–,30.2% (inactive)
Cc1nn(C(C)C(=O)Nc2ccc(Cl)cn2)c(C)c1[N+](=O)[O-] (stereo not drawn),3.16 µM (active),–
CCOC(=O)c1c(C)n(C)c2ccc(OC)c(NS(=O)(=O)c3ccc(Cl)s3)c12,0.282 µM (active),–

SMILES,AC50,"activity, negative = inhibition"
COC(=O)c1nn(-c2cccc(C(F)(F)F)c2)c(=O)cc1Sc1ccccn1,5.62 µM (active),–
CN1C(C(=O)Nc2ccccn2)=C(O)c2ccccc2S1(=O)=O,inactive and 6.31 µM (active),–
O=C(NNS(=O)(=O)c1ccccc1)c1cccnc1,–,9.95% [at 11.4 µM] (inactive)
COc1ccccc1CN1CCCC2(CCN(S(C)(=O)=O)CC2)C1,–,4.75% (inactive)
COc1ccc(C(=O)NC(=S)NC(C)(C)C)cc1Br,3.55 µM (active),–
CN(C)c1ccc(N=Cc2nc(-c3ccccc3)oc2O)cc1,1.78 µM (active),–
CC(=O)C[C@H](O)[C@@H](NC(=O)OC(C)(C)C)C(C)C,–,-9.61% [at 11.4 µM] (inactive)
Cn1c(-c2ccc(F)cc2)cnc1NCc1ccc(F)cc1,2.51 µM (active),–
Cc1cccc(CNc2ncnc3ccc(-c4c(C)noc4C)cc23)c1,5.01 µM (active),–
O=C1NCCN1Cc1ccccc1F,20 µM (active),–
CCCNC(=O)OC[C@@H]1O[C@H](CCO/N=C(\C)CCN2CCCc3nc(C)c(C)cc32)C=C[C@@H]1Oc1ccc(OC)cc1,–,-43.5% [at 11.4 µM] (inactive)
CN1CCC[C@@H](CC2c3ccccc3Sc3ccccc32)C1,inactive,–
O=C1[C@H]2[C@H]3[C@H](O)[C@H](O)C/C(=N/OCc4ccccc4)[C@@H]3CC[C@@H]2C(=O)N1C[C@@H]1CCCO1,–,-0.01% [at 11.4 µM] (inactive)
CCCCCCCCCCCCCCC[C@@H](O)[C@@H](N)CO,–,-34.9% (inactive)
CS(=O)(=O)N1CCC2(CCCN(c3ccncc3)C2)CC1,1.26 µM (active),–
COc1ccc(C(N)=O)cc1NC(=O)c1cccc(F)c1,–,-0.928% (inactive)
O=C(C(NS(=O)(=O)c1cccs1)c1ccccc1)N1CCN(c2ccccc2)CC1 (stereo not drawn),1.41 µM (active),–
COc1ncc2nc(-c3ccc(F)cc3)c(=O)n(C)c2n1,–,-5.58% (inactive)
O=C(c1ccncc1)N1CCC2(CC1)CN(C(c1ccccc1)c1ccccc1)C2,–,-40.4% (inactive)
COc1ccc(/C=N\NC(=O)O)cc1,–,11% [at 11.4 µM] (inactive)
Cc1c(NC(=O)CN2CCN(c3ccccc3)CC2)c(=O)n(-c2ccccc2)n1C,–,-5.89% (inactive)
O=C(c1ccc2nc3ccc(Cl)cc3c(=O)n2c1)N1CCOCC1,–,-7.4% (inactive)
O=C(O)CN(CCN(CC(=O)O)CC(=O)O)CCN(CC(=O)O)CC(=O)O,–,-18.6% (inactive)
COc1ccc(-c2nc3cnc(N4CCNCC4)nc3n(Cc3ccc(F)cc3)c2=O)cc1,–,-35% (inactive)
CCn1ncc(/C=C/C(=O)NCc2cn(C)nc2C)c1C,–,-1.07% (inactive)

SMILES,AC50,"activity, negative = inhibition"
COc1ccc2[nH]cc(CCNc3nc(-c4ccc(C(=O)N(C)C)cc4)nc4ccccc34)c2c1,3.16 µM (active),–
CCN1C(=O)C(CC(=O)Nc2ccc(OC)cc2)N(Cc2cccnc2)C1=S (stereo not drawn),1.26 µM (active),–
OCCN1CCN(CCOc2cccc(Cl)c2)CC1,–,28.5% (inactive)
Cc1ccc(NC(=O)N/C=C/c2ccco2)cc1C,3.16 µM (active),–
CC(C)CN1CCCC2(CCN(C(=O)c3csnn3)CC2)C1,–,-12.1% (inactive)
Cc1cnc2cc(Cl)ccc2c1SCC(=O)O,–,24.8% [at 11.4 µM] (inactive)
Cc1cc2c(nc1C)CCCCN2C[C@H](O)CN1CCCc2nc(-c3ccc(Br)cc3)ccc21,–,-10.8% [at 11.4 µM] (inactive)
Cn1c(CNC(=O)Nc2ccccc2)nnc1SCc1ccccc1,7.08 µM (active),–
CC(Oc1ccc(Cl)cc1)C(=O)/C=C/N(C)C (stereo not drawn),7.94 µM (active),–
CCCN=C(N)NCCC[C@H](N)C(=O)O,2 µM (active),–
CCNC(=O)c1ccc(-n2nc(C(F)(F)F)c3c2CCCC3)cc1,5.62 µM (active),–
CSc1nc2ccccc2cc1/C=C(\C#N)c1cccc(Cl)c1,15.8 µM (active),–
Cc1oc(-c2cccs2)[n+]([O-])c1C,–,14.9% (inactive)
O=C(O)c1ccccc1C(=O)Nc1ccc(S(=O)(=O)Nc2nccs2)cc1,–,32.7% [at 25.6 µM] (inactive)
CCOC(=O)C1=C(O)/C(=C/c2cc(OC)c(OC)c(OC)c2)N=C1C,–,-19.3% (inactive)
COCCNc1cc(-c2ccccc2CN(C)C)ncn1,–,26.2% (inactive)
CC(=O)NCCNc1nc(-c2ccc(C(=O)N(C)C)cc2)nc2ccccc12,–,8.27% (inactive)
CCCCOC(=S)NC(=O)c1sc2ccccc2c1Cl,0.794 µM (active),–
O=C(CCNS(=O)(=O)c1cccs1)N1CCc2ccccc2C1,2.24 µM (active),–
COc1ccc2[nH]cc(CCNc3ccnc(-c4ccc5c(c4)OCO5)n3)c2c1,0.631 µM (active),–
O=C(N/N=C\c1cn(-c2ccccc2)nc1-c1ccccc1)c1ccc(Br)o1,2 µM (active),–
NNC(=O)c1ccncc1,–,-26.4% [at 25.6 µM] (inactive)
Cc1ccc2c(c1)NCC(C(=O)NC1CCCCC1)O2 (stereo not drawn),3.55 µM (active),–
CN1CCN(c2ncncc2-c2ccc(N(C)C)cc2)CC1,10 µM (active),–
O=C(Cc1ccccc1)N/N=C/c1ccccc1OCc1ccc(Cl)cc1,4.47 µM (active),–

SMILES,AC50,"activity, negative = inhibition"
O=C(Nc1ccccc1)c1cc([N+](=O)[O-])ccc1Cl,0.794 µM (active),–
CC(c1ccc(Cl)cc1)n1c(-c2ccc3ccccc3n2)n[nH]c1=S (stereo not drawn),0.447 µM (active),–
O=C(NC(NCc1ccccc1)C(Cl)(Cl)Cl)c1cccnc1 (stereo not drawn),4.47 µM (active),–
COc1ccc(C(=O)N2CCC[C@@]3(CCN(C(=O)Nc4ccccc4)C3)C2)cc1,–,-24.3% (inactive)
COc1ccc(C(=O)N2CCC3(CCN(C(=O)Nc4cccc(F)c4)CC3)CC2)cc1,inactive,–
O=c1[nH]c2ccccc2c2ccccc12,–,-30.4% (inactive)
COc1cccc(CSc2nnc(C(F)(F)F)n2Cc2ccc(F)cc2)c1,3.16 µM (active),–
COc1ccc(C(=O)N2CCC3(CCCN(C)C3)CC2)cc1,–,-24.1% (inactive)
CCOC(=O)c1ccc(NC(=O)Nc2ccc3c4c(cccc24)C(=O)N3CC)cc1,11.2 µM (active),–
CCN1C(=O)[C@H]2[C@H]3[C@H](O)[C@H](O)C/C(=N/OC[C@@H](C)[C@H](OCc4ccccc4)C(C)C)[C@@H]3CC[C@@H]2C1=O,–,-18.6% [at 11.4 µM] (inactive)
COc1cccc(Sc2cc(N3CCOCC3)nc(-c3ccccc3)n2)c1,14.1 µM (active),–
COCCN1C(=O)C(=O)/C(=C(/O)c2cccc(OC)c2)C1c1ccc(C)o1 (stereo not drawn),–,-7.14% (inactive)
CC(C(=O)Nc1ccccc1Sc1ccccc1)N(c1ccccc1)S(C)(=O)=O (stereo not drawn),4.47 µM (active),–
Cn1c(=O)c(-c2ccc(Cl)cc2)nc2cnc(Oc3ccccc3)nc21,–,5.73% (inactive)
Cc1cccc(Cn2ncc(Cl)c(Cl)c2=O)c1,8.91 µM (active),–
CC(C)NC(=O)N1CCCC2(CCN(C(=O)c3cc(C(F)(F)F)cc(C(F)(F)F)c3)CC2)C1,–,-15.9% (inactive)
CN(C)/C=C/C(=O)c1ccc(Cl)cc1,11.2 µM (active),–
CC(C)CCOc1ccc(NC(=O)C2OC3OC(C)(C)OC3C3OC(C)(C)OC23)cc1 (stereo not drawn),–,-23% (inactive)
Cc1cc(NC(=O)CSc2ccc3nnc(-c4ccc(F)cc4)n3n2)no1,–,-26.1% (inactive)
Cc1ccc2nc(N3CCN(S(=O)(=O)c4ccc5c(c4)OCCO5)CC3)c(C#N)cc2c1,2.51 µM (active),–
CNC(=O)c1sc(-c2cccnc2)nc1C,–,-9.33% (inactive)
CCOC(=O)CCc1c(C)nc2ncnn2c1C,–,-27.2% (inactive)
CNc1cnn(-c2ccccc2)c(=O)c1Cl,–,-9.49% (inactive)
